Assay outcomes (PubChem)
aSyn 5UTR act: Activators via SNCA 5'UTR binding, MLPCN | alpha-synuclein 5'UTR reporter, activators screen | activity score, % (tested at 7.5 µM), hits read low | actives 7.1% (n = 300,000); in the data active = activity score below about -60%
Active calls of the source: *. A selection follows.

SMILES	aSyn 5UTR act
Cc1cc(N2Cc3ccccc3C2)ccc1C=O	-96*
Cc1ccc(NC(=O)c2ccc3nc[nH]c3c2)c(O)c1	-99*
COc1ccc(C(=O)Nc2nc3cc4c(cc3s2)OCO4)c(OC)c1	-98*
CN(C)c1ccc(/C=C2\CCCCC2=O)cc1	-104*
COC(=O)/C=C/c1cnc2ccccc2c1	-92*
CCOC(=O)c1cn(CC)c2c(ccc3ccccc32)c1=O	-90*
c1ccc(-c2csc(N3CCSCC3)n2)cc1	-90*
CC1CCC/C(=N\NC(=S)Nc2ccccc2)C1 (configuration not stated)	-94*
C/C(=N/NC(=O)c1ccco1)c1ccc(NC(=O)c2ccc(Br)o2)cc1	-82*
CN(C)CCN(C(=O)c1ccc2c(c1)OCCO2)c1nc2c(Cl)cccc2s1	-97*
Cc1ccsc1C(=O)OCC(=O)Nc1sccc1C(N)=O	-130*
CC(C)(C)C(=O)[C@H]1[C@H](c2ccccc2)[C@@]2(N=C(c3ccccc3)OC2=O)C2c3ccccc3C=NN21 (some centres not stated)	-83*
Cc1sc(NC(=S)NC(=O)C(C)(C)C)c(C(N)=O)c1C	-68*
COc1ccc(NS(=O)(=O)c2cccc(C(=O)N/N=C/c3cn(-c4ccccc4)nc3-c3ccc(OC)cc3)c2)cc1	-85*
CCN(C(=O)CSc1nnc(Cn2nnc3ccccc32)o1)c1nc(-c2ccccc2)cs1	-105*
OCCc1ccc(O)c(-n2nc3ccccc3n2)c1	-117*
CC(=O)c1ccc(N2CCN(c3ncccn3)CC2)cc1	-125*
Cn1cc(Cl)c(C(=O)Nc2nccs2)n1	-72*
CN(C)c1ccc(/C=N/NC(=S)NCc2ccco2)cc1	-127*
COc1ccc2cc3cc(C(=O)N4CCCC(C)C4)oc3nc2c1 (configuration not stated)	-64*
Cc1c(C(=O)N(CCO)Cc2ccccc2)oc2c(F)cccc12	-112*
O=C(Nc1cccc([N+](=O)[O-])c1)Nc1ccc2c(c1)CCC2	-105*
O=[N+]([O-])c1cccc(N/N=C/c2cccc(O)c2O)c1	-110*
COc1ccc2nc(C)cc(N/N=C/c3ccc(F)cc3)c2c1	93
Cc1cccc2sc(NNC(=O)c3cc(=O)c4ccccc4o3)nc12	-62*
SMILES	aSyn 5UTR act
COc1ccc(C(=O)C(OC(=O)c2ccccc2)c2ccccc2)cc1 (configuration not stated)	-169*
Cc1ccc(NC(=S)Nc2ccccn2)cc1C	-112*
O=C(O)c1ccc(-c2nc(-c3ccc(Cl)c(Cl)c3)cs2)cc1	-100*
O=C1C(CSCc2ccccc2)NC(=S)N1c1ccccc1 (configuration not stated)	-68*
O=C(Nc1cccc(Cl)c1)c1ccc2c(=O)n3c(nc2c1)CCCCC3	-217*
C/C(=N\O)c1sc(-c2ccccc2)nc1C	-140*
O=C(/C=C/c1ccc(F)cc1)NC(=S)NNC(=O)c1cnccn1	95
c1ccc(C2=NNC(c3ccccn3)=NN2)nc1	-118*
Fc1cc2[nH]c(=S)[nH]c2cc1Cl	42
Cc1ccc(OCc2nnc(N)s2)cc1C	-62*
COc1ccc(-c2nn(-c3ccccc3)cc2/C=N/NC(=O)c2cccc(S(=O)(=O)Nc3ccccc3Cl)c2)cc1	-77*
CCOC(=O)c1nc(N/N=C/c2ccccc2)sc1Br	-82*
Cc1ccc(N=Nc2c(O)ccc3n[nH]nc23)cc1	-196*
CN(C(=O)c1cccnc1)c1nc(-c2ccccc2)cs1	-128*
COc1ccc(-c2noc(N(C)CC(=O)Nc3cccc(C(F)(F)F)c3)n2)cc1	-76*
O=[N+]([O-])c1cc(-c2n[nH]c(-c3ccccc3)n2)cc([N+](=O)[O-])c1	-76*
COc1cccc(NC(=O)C(=O)NCCC2CCCCN2S(=O)(=O)c2ccccc2)c1 (configuration not stated)	-158*
COC1=C(C)C(O)=C(C(=O)/C=C/c2ccccc2)C(=O)C1(C)C	-104*
Cc1ccccc1Cn1nnc(-c2cccc(C(=O)O)c2)n1	-79*
CC(C)Oc1ccc(C(=O)NC2CCCCC2)cc1	-91*
O=C(Nc1ccc(C(=O)Oc2ccccc2)c(O)c1)c1ccccc1	-66*
COc1ccc(OCC(=O)C2CC2)c(C#N)c1	-78*
CCCNc1ccc(C(=O)OCC)cc1[N+](=O)[O-]	-83*
CC(=O)C1=C(C)OC(N)=C(C#N)C1c1cc2cc(C)c(C)cc2nc1Cl (configuration not stated)	-68*
CC(C)=C(NC(=O)c1ccccc1)C(=O)N/N=C/c1ccc(O)cc1	-128*
SMILES	aSyn 5UTR act
COc1ccccc1OCCCOc1ccc([N+](=O)[O-])cc1Cl	-119*
CCc1c(C)nc2cc(-c3cccc(Br)c3)[nH]n2c1=O	-199*
c1ccn2c(SCc3ccc4c(c3)OCO4)nnc2c1	-93*
O=C(NCCC1=CCCCC1)NC12CC3CC(CC(C3)C1)C2	-118*
Cc1ccc(NCc2nc3ccccc3n2C)cc1	-111*
Cc1nnc(SC(=O)N2c3ccccc3Sc3ccccc32)s1	-66*
Cc1ccc2nc(N3C(=O)CNC3=S)sc2c1	-68*
Oc1c(C(Nc2nc3ccccc3s2)c2ccco2)ccc2cccnc12 (configuration not stated)	66
CC(/C=N/NC(=O)C(O)c1ccccc1)=C\c1ccccc1 (configuration not stated)	-81*
O=C1OC(c2ccc(Cl)cc2)/C(=C(/O)c2ccccc2)C1=O (configuration not stated)	-67*
CNC[C@H](CC1CCCCC1)NC[C@H](Cc1ccccc1)NCCC12CC3CC(CC(C3)C1)C2	125
CCC(C)N1C(=O)S/C(=C/c2ccc(N3CCOCC3)cc2C)C1=O (configuration not stated)	-167*
CC1=NN(c2ccccc2)C(=O)C1C(=O)C(=O)Nc1ccc(F)cc1 (configuration not stated)	-168*
COc1ccc(C)cc1NS(=O)(=O)c1ccc(-c2cnc(C3CC3)o2)cc1	102
COC(=O)c1ccc(NN=Nc2ccc(C)cc2)cc1	-173*
CCC(C)c1ccc(NC(=O)c2[nH]c(C)c(C(C)=O)c2C)cc1 (configuration not stated)	-149*
COC(=O)c1ccc(/C=C/c2nc3ccccc3c(=O)[nH]2)cc1	-136*
COc1ccc(-c2cc(C(=O)OCC(=O)NC(C)C)c3ccccc3n2)cc1	-65*
N#C/C(=C(\O)c1ccco1)c1ccccn1	-91*
CC(C)(C)CC(=O)Nc1nnc(CCc2ccccc2)s1	-113*
C=C(C)C(=O)Nc1nnc(-c2cccs2)s1	-94*
O=C(O)c1ccc(N/N=C/c2ccc(-c3ccccc3Cl)o2)cc1	-65*
N#C/C(=C\c1ccco1)Sc1nc2ccccc2s1	-84*
CC1=CCC(C(=O)O)C(C(=O)Nc2ccc(-c3nc4ccc(C)cc4s3)cc2)C1 (configuration not stated)	-131*
Cc1ccc(N(O)C(=O)NCCCCNC(=O)N(O)c2ccc(C)cc2)cc1	-97*
SMILES	aSyn 5UTR act
O=C(CNC(=O)c1ccc(Br)cc1)c1ccccc1	-94*
Cc1ccc(NC(=O)/C=C/c2ccc([N+](=O)[O-])s2)cc1	-212*
CCOc1ccc(NS(=O)(=O)c2cc(OC)ccc2OC)cc1	-91*
Cc1cc(NC(=O)c2cccs2)ncc1NC(=O)c1cccc(F)c1	-129*
O=C(N/N=C/c1ccnc2ccccc12)c1ccccc1O	-62*
CN(C)C(=O)c1ccc2c(c1[N+](=O)[O-])C(=O)c1ccccc1C2=O	-116*
N/C(=N\O)c1ccc(NC(=O)c2cccs2)cc1	-81*
Cc1ccc(CNC(=O)C2(S(=O)(=O)c3ccccc3)CC=CC2)cc1	-114*
Cc1csc(NC(=O)Cc2c(F)cccc2Cl)n1	-131*
N/C(=N\OC(=O)COc1ccccc1)c1ccc(Cl)cc1	-67*
Cc1cccc(C(=O)Oc2ccc(/C=N/NC(=O)c3ccccc3O)cc2)c1	-135*
O=C(N/N=C/c1ccc2cccnc2c1)c1nc2ccccc2c(=O)[nH]1	-83*
